Here are results for 31 molecules from PubChem BioAssay AID1946 (Johns Hopkins Ion Channel Center, 2009).

Structures are written as SMILES. Screen size: about 2,400 compounds; about 180 (7.5%) were called active.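 How the source made its calls: active means readout below zero, meaning a drop past 3 SD under the dofetilide-free negative control mean; inactive means the rest.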 The full list was thinned out, with actives kept by preference.

For this assay, the target named is Potassium voltage-gated channel subfamily KQT member 2 (Rattus norvegicus) (UniProt O88943). As to the kind of experiment: rat KCNQ2 channel inhibition by compounds alone, confirmation, counter-screen for hERG block protector project, cell-based, CHO, FluxOR thallium flux (AID 1946). The following applies: CHO-KCNQ2 cells, FluxOR thallium flux fluorescence; at 10 µM; hits give low values; zero marks the 3-SD hit cutoff.
Potassium voltage-gated channel subfamily KQT member 2 (Rattus norvegicus), sequence (O88943 whole entry, looked up): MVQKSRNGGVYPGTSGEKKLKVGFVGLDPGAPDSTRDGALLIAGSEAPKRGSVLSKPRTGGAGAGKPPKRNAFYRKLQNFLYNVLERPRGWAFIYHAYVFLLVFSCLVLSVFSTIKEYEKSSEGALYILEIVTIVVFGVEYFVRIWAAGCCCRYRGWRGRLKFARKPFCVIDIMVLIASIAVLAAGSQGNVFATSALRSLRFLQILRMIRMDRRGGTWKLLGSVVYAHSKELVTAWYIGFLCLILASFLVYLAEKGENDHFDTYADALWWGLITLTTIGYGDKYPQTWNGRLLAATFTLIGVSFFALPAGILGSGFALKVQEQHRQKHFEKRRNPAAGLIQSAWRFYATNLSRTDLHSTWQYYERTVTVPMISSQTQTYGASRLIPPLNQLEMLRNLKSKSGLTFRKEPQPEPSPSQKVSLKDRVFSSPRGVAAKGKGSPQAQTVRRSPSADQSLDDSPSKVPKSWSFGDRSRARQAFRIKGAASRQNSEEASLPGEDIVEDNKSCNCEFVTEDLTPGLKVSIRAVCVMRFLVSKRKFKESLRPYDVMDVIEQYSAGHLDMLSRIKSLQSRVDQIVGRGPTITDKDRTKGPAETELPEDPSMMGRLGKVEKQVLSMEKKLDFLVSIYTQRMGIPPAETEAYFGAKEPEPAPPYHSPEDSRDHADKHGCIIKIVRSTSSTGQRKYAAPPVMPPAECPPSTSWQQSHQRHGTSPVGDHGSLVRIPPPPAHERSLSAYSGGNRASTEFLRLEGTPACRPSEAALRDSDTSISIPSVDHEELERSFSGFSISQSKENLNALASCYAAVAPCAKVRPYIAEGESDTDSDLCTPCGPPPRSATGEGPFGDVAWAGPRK
Regarding `C/C(=C/CCC(C)[C@H]1CC[C@@]2(C)C3=C(CC[C@]12C)[C@@]1(C)CCC(=O)C(C)(C)[C@@H]1CC3)C(=O)O` (stereo partly specified), the activity change vs negative control was -13.3% (active). For `Cc1ccc(NC(=O)c2ccc(CNS(=O)(=O)c3cccc(C(F)(F)F)c3)cc2)cc1`, the activity change vs negative control is 8.1% (inactive). Regarding `Nn1c(SCC(=O)Nc2ccc(F)cc2)nnc1C1CCCCC1`, the activity change vs negative control is -0.5% (active). In the case of `Cc1ccc(C(=O)CC(=O)COc2ccc(Cl)cc2C)cc1`, the activity change vs negative control was 13.2% (inactive). As for `CCOc1ccc(C(=O)N(CN2CCCC2=O)c2ccc(C)cc2)cc1`, the activity change vs negative control is 44.8% (inactive). In the case of `O=C(Nc1nc2c(F)cc(F)cc2s1)C1COc2ccccc2O1` (stereo unspecified), the activity change vs negative control is 3.8% (inactive). The figure for `C/C(=N\NC(=O)c1cc2ccccc2cc1O)c1cc2ccccc2o1` is 112% (inactive); for `COc1ccc(C(=O)NC2CC3CCCC(C2)N3Cc2ccccc2)cc1` (stereo unspecified) it is 3.9% (inactive). `Cc1ccc(-c2csc(=S)[nH]2)cc1`: the activity change vs negative control is 106% (inactive). The figure for `O=C1NC(=S)S/C1=C\c1ccc2ccccc2c1` is 75.1% (inactive); for `COc1cc(OC)cc(C(=O)NC(=S)N(Cc2ccccc2)C(C)C)c1` it is 45.9% (inactive). Turning to `Cc1ccc(/C(O)=C/C(=O)C(=O)NC23CC4CC(CC(C4)C2)C3)cc1`, the activity change vs negative control was 32.5% (inactive).

As for `O=C(NC(=S)N1CCCC(C(F)(F)F)C1)c1ccc(F)cc1` (stereo unspecified), the activity change vs negative control was 46.1% (inactive). As to `CCSc1nnc(NC(=O)CC(C)C)s1`, the activity change vs negative control is 10.8% (inactive). On to `N/C(=N\OS(=O)(=O)c1cccc([N+](=O)[O-])c1)c1ccncc1`, for which the activity change vs negative control was 29.1% (inactive). As to `Cc1ccc(C(=O)c2ccccc2C(=O)O)c(O)c1`, the activity change vs negative control is 6.4% (inactive).

Take `CCOc1ccc(C(=O)NC(=S)N(Cc2ccccc2)Cc2ccccc2)cc1`: the activity change vs negative control was 15.8% (inactive). Regarding `O=c1c2ccccc2[nH]c(=S)n1CCc1ccccc1`, the activity change vs negative control is 33.3% (inactive). Next, `O=C(CSc1ncnc2c1cnn2-c1ccc(Cl)cc1)NCc1ccc2c(c1)OCO2`: 12% (inactive); `C=CCNC(=S)Nc1sc2c(c1C(=O)OCC)CC(C)(CC)OC2` (stereo unspecified): 38.9% (inactive); `CCc1ccc(C(C)NC(=O)C2CCCC2)cc1` (stereo unspecified): 42.6% (inactive). The figure for `C#CCN1C(=O)S/C(=C\c2ccc(-c3ccc(C(=O)O)cc3C)o2)C1=O` is 7.6% (inactive).

As for `Cc1nn(C)c(C(=O)NC(=S)Nc2ccc([N+](=O)[O-])cc2)c1Cl`, the activity change vs negative control is 29.3% (inactive).

With `COc1ccc(-n2c(O)c(/C=C3\C=Nc4ccccc43)c(=O)[nH]c2=O)cc1`, the activity change vs negative control was -8.7% (active).

For `COc1cccc(C(=O)NNC(=O)C(=O)Nc2ccc(OC)cc2OC)c1`, the activity change vs negative control was 52.6% (inactive). For `Cc1ccc(S(=O)(=O)N(C)C)cc1NC(=S)NC(C)CCCC(C)C` (stereo unspecified), the activity change vs negative control is -2.5% (active). On to `Cc1ccc(-c2nc3ccc(Cl)cc3c(=O)n2O)cc1`, for which the activity change vs negative control is 118% (inactive). As for `S=C(Nc1ccc(Cl)cc1)c1nc2ccccc2s1`, the activity change vs negative control is 22% (inactive).

As to `CC1CCc2c(sc3[nH]c(=S)n(C)c(=O)c23)C1` (stereo unspecified), the activity change vs negative control was 100% (inactive). For the molecule `O=C(NC(=S)NNC(=O)[C@H]1C[C@@H]1c1ccccc1)c1cccc(F)c1`, the activity change vs negative control is -9% (active). The figure for `O=C1NC(=O)/C(=C/c2cc3c(cc2Br)OCO3)S1` is -0.8% (active).
